Measurements: PubChem BioAssay (NCATS)
The source made the active and inactive calls. How the calls were made is not given here.
Potency means the concentration at half of the fitted maximal effect.

Test: Immunotoxin (HA22) sensitization/mitigation study. Vehicle arm (PBS) (AID 1159510)
Conditions: cancer cells viability with PBS vehicle (HA22 study); series mostly up to 46.1 µM
For Nc1ccc(C(=O)c2cc3c(ccc4ccccc43)[nH]2)cc1, the Potency was 0.743 µM (active). In the case of CCCCCCCCCCCCCCCCCCOP(=O)([O-])OC1CC[N+](C)(C)CC1, the Potency is reported as “inactive”. For COc1ccc(OC)c(-c2nnc3ccc(-c4ccc(OC)c(O[C@@H]5CCOC5)c4)nn23)c1, the Potency was 8.33 µM (active). For Cc1ccc2c(c1)C(=O)[C@@]1(O)CCN(c3ccccc3)C1=N2, the Potency was “inactive”. For CC(C)C[C@H](NC(=O)CNC(=O)c1cc(Cl)ccc1Cl)B(O)O, the Potency was 0.0187 µM (active). For CC1=C[C@@H]2[C@@H]([C@@H](O)C[C@@]3(C)[C@H]2C[C@@H](C)[C@]3(O)C(=O)CO)[C@@]2(C)Cc3cnn(-c4ccccc4)c3C=C12, the Potency was 1.66 µM (active). With COc1cc2c(cc1O)CC[C@@H]1[C@@H]2CC[C@]2(C)[C@@H](O)CC[C@@H]12 the Potency was 0.418 µM (active). For CC(C)Oc1cc(Nc2nc(N[C@@H](C)c3ccc(F)cn3)ncc2Cl)[nH]n1, the Potency was 20.9 µM (active). In the case of C=CCn1c(=O)c2cnc(Nc3ccc(N4CCN(C)CC4)cc3)nc2n1-c1cccc(C(C)(C)O)n1, the Potency is reported as 0.187 µM (active). In the case of CC=C1NC(=O)[C@H]2CSSCCC=C[C@H](CC(=O)N[C@H](C(C)C)C(=O)N2)OC(=O)[C@H](C(C)C)NC1=O, the Potency is reported as 0.0017 µM (active). In the case of Cc1ccc(C(=O)Nc2ccc(CN3CCN(C)CC3)c(C(F)(F)F)c2)cc1C#Cc1cnc2cccnn12, the Potency is reported as 1.32 µM (active). In the case of O=S(=O)(N=Cc1c(O)ccc2ccccc12)c1cccs1, the Potency is reported as 16.6 µM (active). With C[C@@H](Oc1cc(-c2cnn(C3CCNCC3)c2)cnc1N)c1c(Cl)ccc(F)c1Cl the Potency was 16.6 µM (active). For NC(=O)c1ccc(-c2nc(-c3ccc4c(c3)OCCO4)c(-c3ccccn3)[nH]2)cc1, the Potency was 20.9 µM (active). With CC1=C(CO)C(=O)O[C@@H]([C@@H](C)[C@H]2CC[C@H]3[C@@H]4C[C@H]5O[C@]56[C@@H](O)C=CC(=O)[C@]6(C)[C@@H]4CC[C@]23C)C1 the Potency was 0.0743 µM (active). For Cc1ccc(C(=O)N(CCCN)[C@@H](c2nc3cc(Cl)ccc3c(=O)n2Cc2ccccc2)C(C)C)cc1, the Potency was 0.0037 µM (active). With CC(C)(C)OC(=O)Nc1ccc(-c2cc(C(=O)NCCCCCCC(=O)NO)no2)cc1 the Potency was 0.0935 µM (active). In the case of CCCCCN(CCC12CC3CC(CC(C3)C1)C2)C(=O)NCCCc1ccncc1, the Potency is reported as 11.8 µM (active). In the case of Fc1ccc(Cl)cc1-c1nc(Nc2ccncc2)c2nccnc2n1, the Potency is reported as “inactive”. With c1ccc2c(-c3cnn4cc(-c5ccc(N6CCNCC6)cc5)cnc34)ccnc2c1 the Potency was 14.8 µM (active). With CCC(=O)N[C@H]1CC[C@H](C(=O)N(C)c2ccc(-c3nc4ccccc4o3)cc2)C1 the Potency was 7.43 µM (active). For Cc1ccc(S(=O)(=O)Nc2cc(Cl)ccc2C(=O)Nc2nc(-c3ccccc3)cs2)cc1, the Potency was 5.9 µM (active). In the case of CCCCCCCc1ccc(CCc2cccc(O)c2C(=O)O)cc1, the Potency is reported as 23.5 µM (active). For COc1cc(=C2C=c3ccccc3=N2)[nH]c1=Cc1[nH]c(C)cc1C, the Potency was 0.187 µM (active). For CCNC(=O)c1noc(-c2cc(C(C)C)c(O)cc2O)c1-c1ccc(CN2CCOCC2)cc1, the Potency was 0.0015 µM (active). In the case of COc1cc2c(Oc3ccc(-c4cnc(Nc5ccc(F)cc5)n(C)c4=O)cc3F)ccnc2cc1OCCCN1CCOCC1, the Potency is reported as 18.7 µM (active). With CC(C)(C)c1cc(C(=O)O)c(NC(=O)Nc2ccc3[nH]ncc3c2)s1 the Potency was “inactive”. In the case of Cc1ccc(F)c(NC(=O)Nc2ccc(-c3cccc4[nH]nc(N)c34)cc2)c1, the Potency is reported as 5.26 µM (active). In the case of CC(C)c1ccccc1Cc1cc(C(=O)Nc2ccc(S(=O)(=O)c3ccccc3C(C)(C)C)cc2)c(O)c(O)c1O, the Potency is reported as 0.743 µM (active). With CC(C)C(=O)Nc1ncc(-c2cc(C(F)F)nn2-c2c(Cl)cccc2Cl)s1 the Potency was 11.8 µM (active). With CC(C)C[C@@H](C(=O)N[C@H](C(=O)OC1CCCC1)c1ccccc1)[C@H](O)C(=O)NO the Potency was 23.5 µM (active). For C[C@H](NC(=O)Cc1cc(F)cc(F)c1)C(=O)N[C@@H]1C(=O)N(C)c2ccccc2-c2ccccc21, the Potency was “inactive”. With C=C1C(=CC=C2CCC[C@]3(C)[C@@H]([C@H](C)C=C[C@H](C)C(C)C)CC[C@@H]23)C[C@@H](O)C[C@@H]1O the Potency was 20.9 µM (active). With O=c1cc(N2CCOCC2)oc2c(-c3cccc4c3sc3ccccc34)cccc12 the Potency was 16.6 µM (active). With COc1ccccc1-c1cccc(-c2c(O)c3cc(C#N)c(Cl)cc3[nH]c2=O)c1 the Potency was “inactive”. For CCOc1cc2ncc(C#N)c(Nc3ccc(OCc4ccccn4)c(Cl)c3)c2cc1NC(=O)/C=C/CN(C)C, the Potency was 4.69 µM (active). With CC(=O)OCCN1C(=O)c2c(C)nc3ccc(S(=O)(=O)N4CCOCC4)cc3c2C1=O the Potency was “inactive”. With CC(=O)Nc1sc2c(c1-c1nc3ccccc3s1)CNC2 the Potency was 16.6 µM (active). For Cc1[nH]nc2ccc(-c3cncc(OC[C@@H](N)Cc4ccccc4)c3)cc12, the Potency was 1.18 µM (active).
